The text below walks through data of PubChem BioAssay (NCI).

Test systems include NCI-H23 lung; NCI-H226 lung; NCI-H322M lung; HOP-62 NSCLC; NCI-H460 lung; NCI-H522 lung; A549/ATCC NSCLC; 786-0 renal; COLO 205 colon; HOP-92 NSCLC.
Common to all, as to assay: NCI-60 one-dose screen, 48 h (100 = growth as untreated, 0 = no growth, -100 = all killed)
What all share (conditions): 10 µM unless noted

This is part of a sample that, as a whole, favours compounds with a hit. Of some 83,000 tested, about 20% had one in any assay.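 How to read the values: 0–100, growth inhibition (40 = 60% inhibited); 0, no net growth; -100 to 0, cell death (-40 = 40% of starting cells died; -100 = all dead).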 Values without a mark were called inactive. Active and inactive are the calls of the source. How the source made its calls: active means growth percent below 10; inactive means the rest.

For `CCN1C(=O)N(CC)C2SC(N/N=C/C=C/c3ccccc3OC)=NC21` (stereo unspecified), the growth was 30.4% with NCI-H23 lung; 54.9% with NCI-H226 lung; 44.8% in the experiment on NCI-H322M lung; 47.3% in the experiment on HOP-62 NSCLC; 2.9% (active) in the experiment with NCI-H460 lung; 1.31% (active) in the experiment with NCI-H522 lung. In addition, the figures for the growth in the experiment on A549/ATCC NSCLC, with 786-0 renal and in the experiment on COLO 205 colon were 27.1%, 23.8% and 7.22% (active), respectively.
Regarding `CCN(CC)Cc1c(-c2cccc(OC(F)(F)F)c2)[nH]c2ccc(N3CCCC3)cc2c1=O`, the growth in the experiment on NCI-H23 lung was 92.9%; in the experiment with NCI-H226 lung it was 96.1%; with NCI-H322M lung it was 87.3%; with HOP-62 NSCLC, 103%; with NCI-H460 lung, 97.5%; in the experiment with NCI-H522 lung, 87.5%. For the same compound, the figures for the growth in the experiment on A549/ATCC NSCLC, with 786-0 renal and in the experiment with COLO 205 colon were 99%, 98.6% and 103%, respectively.
`CCN1C(=O)N(CC)C2SC(N/N=C/c3ccc(OC)cc3)=NC21` (stereo unspecified): the growth was 24.6% in the experiment on NCI-H23 lung; 51.2% in the experiment on NCI-H226 lung; 42.1% in the experiment with NCI-H322M lung; 48% with HOP-62 NSCLC; 2.55% (active) in the experiment with NCI-H460 lung; 17.1% with NCI-H522 lung. Further, the figures for the growth in the experiment on A549/ATCC NSCLC, in the experiment with 786-0 renal and with COLO 205 colon were 23.9%, 19.6% and 2.66% (active), respectively.
Turning to `COc1cc2oc(-c3cccc(NC(=O)c4cc(NC(=O)[C@H](C)NC(=O)OC(C)(C)C)ccc4C)c3)cc(=O)c2c(OC)c1OC`, the growth in the experiment with NCI-H23 lung is 63.8%; with NCI-H226 lung it was 80.6%; in the experiment on NCI-H322M lung, 86.2%; in the experiment with HOP-62 NSCLC it was 84.5%; with NCI-H460 lung, 61.5%; in the experiment on NCI-H522 lung it was 72.2%. Also, the growth in the experiment on A549/ATCC NSCLC was 80.5%; with 786-0 renal, 77.5%; with COLO 205 colon, 67.7%.
For the compound `O=C(O)c1ccc(-n2cc(CNc3ccc(F)cc3)c(-c3ccc(C(F)(F)F)cc3)n2)cc1`, the growth is 93.3% in the experiment on NCI-H23 lung; 88.8% in the experiment with NCI-H226 lung; 89.9% in the experiment on NCI-H322M lung; 81.3% in the experiment with HOP-62 NSCLC; 84.4% with NCI-H460 lung; 93.8% with NCI-H522 lung. Moreover, the growth was 74% with A549/ATCC NSCLC and 105% with 786-0 renal.
As for `Cc1cc(O)c(=O)cc2c1C[C@H]1CC(C)(C)/C=C/C[C@]3(C)Oc4cc(=O)c(O)cc(C)c4C[C@H]3C[C@H](O)[C@@]1(C)O2`, the growth was -10.9% (active) with NCI-H23 lung; 14.7% in the experiment on NCI-H226 lung; 16% in the experiment on NCI-H322M lung; -12.4% (active) in the experiment on HOP-62 NSCLC; 0.132% (active) in the experiment with NCI-H460 lung; -26.9% (active) in the experiment on NCI-H522 lung. Moreover, the growth is -24.3% (active) with 786-0 renal and -10.3% (active) with COLO 205 colon.
For `CC(C)c1nn(-c2ccccc2)c(N2CCCCC2)c1/C=N/NC(N)=S`, the growth in the experiment on NCI-H23 lung is 90.9%; with NCI-H226 lung, 88.2%; with NCI-H322M lung, 82.3%; with HOP-62 NSCLC, 101%; in the experiment on NCI-H460 lung, 96.5%; in the experiment on NCI-H522 lung, 86.1%. The values for the growth with A549/ATCC NSCLC, in the experiment on 786-0 renal and with COLO 205 colon were 79.2%, 101% and 97%, respectively.
For the compound `CS(=O)(=O)c1nccc(-c2c(-c3ccc(F)c(OCCc4ccc(F)cc4)c3)nc3sccn23)n1`, the growth in the experiment with NCI-H23 lung is 10.7%; with NCI-H226 lung, 78.1%; in the experiment with NCI-H322M lung it was -89.1% (active); in the experiment on HOP-62 NSCLC, 15.1%; in the experiment on NCI-H460 lung it was -56% (active); in the experiment with NCI-H522 lung it was -74.5% (active). For the same compound, the growth with A549/ATCC NSCLC is 83.5%; with 786-0 renal, 87.3%; in the experiment on COLO 205 colon, 86.9%.
Regarding `Cc1cc(NS(=O)(=O)c2ccc(-c3cnc(C4CC4)o3)cc2)ccc1I`, the growth in the experiment with NCI-H23 lung is 37.7%; in the experiment with NCI-H226 lung, 57.8%; with NCI-H322M lung it was 45.8%; with HOP-62 NSCLC, 43.8%; with NCI-H460 lung it was 22.2%; in the experiment on HOP-92 NSCLC, 62.4%. Also, the growth in the experiment on NCI-H522 lung was 30.6%; with 786-0 renal, 46.3%; in the experiment on COLO 205 colon, 22.9%.
For `COc1ccc([C@H]2[C@H](O)C(=O)N2c2cc(OC)c(OC)c(OC)c2)cc1`, the growth with NCI-H23 lung is 12.6%; with NCI-H226 lung, 19.5%; in the experiment with NCI-H322M lung, 47.9%; with HOP-62 NSCLC, 26.2%; with NCI-H460 lung, 3.39% (active); in the experiment on NCI-H522 lung, -20.8% (active). Besides, the results for the growth in the experiment with A549/ATCC NSCLC, in the experiment on 786-0 renal and with COLO 205 colon were 21.6%, 19.5% and -74.6% (active), respectively.
Consider `CCN1C(=O)N(CC)C2SC(N/N=C/c3ccc(F)cc3)=NC21` (stereo unspecified), for which the growth was 29.6% in the experiment with NCI-H23 lung; 48.1% with NCI-H226 lung; 55.2% with NCI-H322M lung; 33% with HOP-62 NSCLC; 4.72% (active) in the experiment on NCI-H460 lung; -32.8% (active) in the experiment with NCI-H522 lung. Besides, the growth is 30.3% with 786-0 renal and -49.1% (active) with COLO 205 colon.
`COc1cc(-c2nc(SCc3ccc(C)cc3)[nH]c(=O)c2C#N)ccc1OCc1ccccc1`: the growth in the experiment with NCI-H23 lung is 106%; with NCI-H226 lung it was 96.2%; in the experiment with NCI-H322M lung it was 104%; in the experiment with HOP-62 NSCLC, 104%; with NCI-H460 lung it was 104%; in the experiment with HOP-92 NSCLC it was 113%. For the same compound, the growth with NCI-H522 lung is 95.6%; in the experiment on 786-0 renal, 103%; with COLO 205 colon, 119%.
On to `CN(C)C(=O)c1ccccc1-n1cnc2ccccc2c1=O`, for which the growth in the experiment on NCI-H23 lung is 99.3%; in the experiment with NCI-H226 lung, 102%; in the experiment on NCI-H322M lung it was 98.5%; in the experiment with HOP-62 NSCLC it was 112%; in the experiment with NCI-H460 lung, 101%; with NCI-H522 lung it was 101%. Besides, the growth was 99.2% in the experiment on A549/ATCC NSCLC, 101% with 786-0 renal and 109% in the experiment on COLO 205 colon.
With `COc1cc2c3c(n(CCCNC4CCC4)c(=O)c2cc1OC)-c1cc2c(cc1C3=O)OCO2`, the growth in the experiment on NCI-H23 lung was -68% (active); in the experiment with NCI-H226 lung it was 70.6%; with NCI-H322M lung it was -37.7% (active); in the experiment on HOP-62 NSCLC, -72.2% (active); in the experiment on NCI-H460 lung, -50.4% (active); in the experiment with NCI-H522 lung, -44.9% (active). The results for the growth in the experiment on 786-0 renal and in the experiment on COLO 205 colon were -85.2% (active) and -79.9% (active), respectively.
As for `CN(c1ccc(Cl)cc1)S(=O)(=O)c1ccc(-c2cnc(C3CC3)o2)cc1`, the growth with NCI-H23 lung is 23.8%; in the experiment with NCI-H226 lung, 14.5%; in the experiment on NCI-H322M lung, 55%; with HOP-62 NSCLC, 45.6%; in the experiment on NCI-H460 lung, 8.85% (active); with NCI-H522 lung, 30.8%. Moreover, the growth is 24.3% with A549/ATCC NSCLC, 31.9% in the experiment with 786-0 renal and -7.11% (active) in the experiment on COLO 205 colon.
